From PubChem BioAssay
HP1b binding inh – HTS for Inhibitors of HP1-beta Chromodomain Interactions with Methylated Histone Tails. AlphaScreen HP1-beta / biotin-H3K9me3 peptide binding. 390,000 compounds, 0.56% hits. Chromobox protein homolog 1 (Homo sapiens), P83916. Potency, µM (highest dose often 114 µM), for the others: top-dose activity change, negative = inhibition, most hits filed as inhibitors; further: nearly all actives have a fitted effect of over 70% in size
Target sequence (P83916 whole entry, looked up): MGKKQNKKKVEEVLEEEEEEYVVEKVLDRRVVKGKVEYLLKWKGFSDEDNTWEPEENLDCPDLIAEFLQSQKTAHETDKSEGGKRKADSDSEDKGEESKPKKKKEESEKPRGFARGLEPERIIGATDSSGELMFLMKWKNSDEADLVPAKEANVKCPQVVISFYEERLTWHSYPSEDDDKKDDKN
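Compound inhibition of the preformed complex between 50 nM HP1-beta and 50 nM biotinylated H3K9me3 peptide was read by AlphaScreen. Buffer was PBS pH 7.4 with 0.01% Tween-20. Incubations ran 30 min at room temperature, with 10 ug/mL donor/acceptor beads.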
BAZ2B inh – qHTS Assay for Inhibitors of BAZ2B; Bromodomain adjacent to zinc finger domain protein 2B (Homo sapiens), Q9UIF8; AlphaScreen BAZ2B-H3K14Ac peptide displacement; Potency, µM (titrated, usually from 114 µM), for the others: at the highest dose activity change, negative = inhibition, actives largely listed as inhibitors; 360,000 compounds, 4.4% hits; AID 504333, 2011; further: on the % scale 0 is the no-effect control and ±100 the full control effect; nearly all actives have a fitted effect of over 60% in size
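AlphaScreen luminescence quantifies BAZ2B engagement of H3K14Ac peptide; the protein and biotinylated peptide are both at 50 nM final, buffer PBS pH 7.4 with 0.01% Tween-20, all steps at room temperature.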
ALOX12 inh – Primary qHTS assay for inhibitors of human arachidonate 12S-lipoxygenase (ALOX12): Round 2; Potency, µM (top dose mostly 108 µM), inactives show top-dose activity change, negative = inhibition, most hits filed as inhibitors; Polyunsaturated fatty acid lipoxygenase ALOX12 (Homo sapiens), P18054; 580,000 compounds, 1.1% hits; purified 12hLO, xylenol orange hydroperoxide absorbance; further: on the % scale 0 is the no-effect control and ±100 the full control effect
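Purified human 12hLO at 150 nM in 25 mM Hepes, 0.01% Triton X-100, pH 7.0, preincubated 15 min at room temperature with compound. Reaction started with 40 uM arachidonic acid, 30 min at room temperature. Hydroperoxide measured by Fe-xylenol orange, 573/405 nm absorbance ratio.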
G9a inh – qHTS Assay for Inhibitors of Histone Lysine Methyltransferase G9a; Histone-lysine N-methyltransferase EHMT2 (Homo sapiens), Q96KQ7; G9a H3K9 monomethylation, AlphaScreen, 2 h; Potency, µM (top dose mostly 102 µM), for inactives: at the top dose activity, negative = inhibition, most hits filed as inhibitors; 350,000 compounds, 8.8% hits; further: on the % scale 0 is the no-effect control and ±100 the full control effect; nearly all actives have a fitted effect of over 75% in size
Target sequence (Q96KQ7 913-1193 limits assumed): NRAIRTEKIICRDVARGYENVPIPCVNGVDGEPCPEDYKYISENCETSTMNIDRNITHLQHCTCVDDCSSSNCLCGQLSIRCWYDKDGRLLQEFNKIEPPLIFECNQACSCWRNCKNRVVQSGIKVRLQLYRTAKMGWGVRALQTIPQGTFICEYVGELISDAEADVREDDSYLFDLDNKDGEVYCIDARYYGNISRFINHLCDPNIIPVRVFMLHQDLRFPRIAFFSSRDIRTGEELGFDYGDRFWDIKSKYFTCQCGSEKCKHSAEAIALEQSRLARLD
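Compounds were preincubated with 20 nM G9a for 15 min, after which biotinylated H3K9 peptide (500 nM) and SAM (20 uM) started a 2 h room-temperature reaction. Monomethylated product was quantified by antibody-based AlphaScreen chemiluminescence.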
Sfp inh – qHTS Assay for Inhibitors of Bacillus subtilis Sfp phosphopantetheinyl transferase (PPTase). Potency, µM, for the others: largest response in the series, negative = inhibition, most hits filed as inhibitors. AID 1490, 2009. 4'-phosphopantetheinyl transferase ffp (Bacillus subtilis), Q9F4F7. Biochemical Sfp PPTase activity, qHTS. 310,000 compounds, 3.5% hits;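 further: the enzyme is Sfp with the accession as filed and its product quenches rhodamine fluorescence; 0% = enzyme reaction without inhibitor and -100% = no enzyme wells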
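Fluorescence-quenching assay: 15 nM Sfp-PPTase preincubated 15 min at room temperature with compound, then 5 uM rhodamine-CoA and 12.5 uM BHQ-2-labelled YbbR peptide added. Fluorescence (ex 525/em 598 nm) read at start and after 30 min; difference gives rate.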
JMJD2A Tudor – qHTS Assay for Inhibitors of JMJD2A-Tudor Domain; Lysine-specific demethylase 4A (Homo sapiens), O75164; AlphaScreen JMJD2A-Tudor / H3K4me3 peptide binding; Potency, µM (doses to about 114 µM), for the others: at the highest dose activity change, negative = inhibition, hits mostly inhibitors; 390,000 compounds, 4.4% hits; AID 504339, 2011; further: on the % scale 0 is the no-effect control and ±100 the full control effect; nearly all actives have a fitted effect of over 50% in size
An asterisk follows results filed as active; ? = inconclusive; . = no result given; [ ] = another dose, or the depositor's remark. The list is not random: actives were taken first. Their share in the collection is about 8.7%. The call rests on the fitted dose curve; in most records, active means well fitted curve in the direction sought with a large enough effect; inconclusive means small, poorly fitted or top-dose-only effect, or another doubt; inactive means no such curve, though single readings can be large; an effect the other way counts as inactive or inconclusive. Potency means the concentration at half of the fitted maximal effect.

SMILES | HP1b binding inh | BAZ2B inh | ALOX12 inh | G9a inh | Sfp inh | JMJD2A Tudor
COc1ccc(S(=O)(=O)N2CCN(Cc3ccc(Cl)cc3)CC2)cc1 | ? | ? | ? | 2.5µM* | -14% | 10µM*
O[C@@H]1C[C@@H](c2nc(-c3cccnc3)no2)N(CC2CC2)C1 | . | . | -3%[176 µM] | . | . | .
COCCCNC(=O)c1cc(-c2ccc(OC)cc2)nc2ccccc12 | . | . | -34% | . | . | .
CCn1cc(C(=O)OCC(=O)Nc2cccc(Cl)c2C)c(=O)c2ccc(C)nc21 | 10% | 2% | -31% | -45%[59 µM] | . | -13%
CC(=O)c1cccc(Nc2nc(-c3sc(N)nc3C)cs2)c1 | ? | 35µM* | -2% | 79µM* | -7% | ?
CCc1ccc(CNC(=O)c2ccc(NC(=O)N3CCCCc4ccccc43)cc2)cc1 | -13% | -3% | -10% | 7%[59 µM] | . | -24%
COCc1cn(C[C@H]2C[C@@H](NCc3cccnc3)[C@H](O)[C@@H]2O)nn1 | . | . | 22µM* | . | . | .
CCN1CCN(C(=O)C(=O)c2cn(CC(=O)N3CCCCCC3)c3ccccc23)CC1 | 3% | -14% | -6% | 50µM* | 0% | -18%
COc1ccc(-n2nc3n(c2=O)CCN(Cc2ccc(C#N)cc2)C3)cc1 | . | . | 1%[6.33 µM] | . | . | .
O=C(O)CCNc1c(-c2ccc(F)cc2)nc2cnccn12 | . | . | 35µM* | . | . | .
COc1ccc(C(=O)N2CCC(C(=O)N3CCCCCCNC(=O)CC3)CC2)cn1 | . | . | -4% | . | . | .
CC(c1n[nH]c(=S)n1Cc1ccccc1)N(C)C (stereo unspecified) | -12% | -8% | 0% | 10µM* | 89µM* | ?
O=C(NCCc1ccccc1)c1ccccc1NC(=O)C1CC1 | . | . | -26% | . | . | .
COC(=O)c1cc(NC(=O)c2ccc(OC)cc2)c(=O)oc1C | 1% | -2% | 0% | -26% | -13% | -16%[11.4 µM]
COc1cc(OC)c(OC)cc1/C=N/NC(=O)C[n+]1ccccc1 | 15% | -6% | -15% | 26%[59 µM] | -3% | -3%
CCC(CO)N=CC1=C(O)CC(C)(C)CC1=O (stereo unspecified) | 20% | -1% | 0% | 71µM* | 8% | -11%
O=C1C(=O)N(CCCN2CCOCC2)C(c2ccc(F)cc2)/C1=C(\O)c1ccc2c(c1)OCCO2 (stereo unspecified) | 49% | -19% | -24% | 45µM* | 8% | -8%
Cc1ccc(C(NC(=O)c2cc(=O)c3cc(C)ccc3o2)C2CC2)cc1 (stereo unspecified) | . | . | -54% | . | . | .
CC1(C)Cc2c(sc3ncn4c(=S)[nH]nc4c23)CO1 | ? | 8% | ? | 3.2µM* | 45µM* | ?
CN(Cc1ccon1)C(=O)C1CC(=O)N(Cc2ccccn2)C1 (stereo unspecified) | . | . | 27% | . | . | .
Cc1nnc(N2CCCC(C(=O)Nc3ccccc3C(F)(F)F)C2)c2nn(-c3ccccc3)c(C)c12 (stereo unspecified) | 51% | -28% | -55% | ? | . | -16%
CNC(=O)[C@@H]1C[C@H](Oc2cccnc2)CN1C(=O)c1nccc2ccccc12 | . | . | 2% | . | . | .
O=C1c2ccccc2NC2(CCCC2)N1O | 24% | -29% | ? | 35µM* | ? | -13%
CC(C)c1ccc(N2C(=O)CC(Sc3nc4ccccc4o3)C2=O)cc1 (stereo unspecified) | 57% | 0% | 0% | 45µM* | ? | -15%
COc1ccc(Nc2cc(C)nc(N3CCN(C(=O)Nc4cc(C)ccc4C)CC3)n2)cc1 | . | . | -13% | . | . | .
SMILES | HP1b binding inh | BAZ2B inh | ALOX12 inh | G9a inh | Sfp inh | JMJD2A Tudor
Cc1ccc2c(=O)c(-c3nc(-c4ccc(Cl)cc4)no3)cn(CC(=O)NCc3ccco3)c2n1 | . | . | 20µM* | . | . | .
O=C1[C@H]2C(c3ccccc3)=NN(c3ccccc3)[C@H]2C(=O)N1c1ccccc1 | 161% | 46% | ? | 76% | 16% | 92%
CCOc1ccc(CN2CCNC(=O)C2CC(=O)N(C)CC2CCOCC2)cc1 (stereo unspecified) | 52% | -6% | -18% | ? | 7% | -16%
CSc1ccc(COC(=O)c2cc([N+](=O)[O-])ccc2N2CCOCC2)cc1 | ? | -30% | -24% | 45µM* | . | ?
C=CCNC(=O)COC(=O)c1ccc(Cl)c(S(=O)(=O)N(Cc2ccccc2)c2ccccc2)c1 | 35% | 3% | -12% | 32µM* | 4% | -23%
Cc1oc(/N=C/c2ccc(Cl)cc2Cl)c(C#N)c1C | 22% | -3% | ? | 45µM* | 4% | -14%
O=C(NC(NC(=S)Nc1ccccc1C(=O)O)C(Cl)(Cl)Cl)c1cccc([N+](=O)[O-])c1 (stereo unspecified) | -31% | -6% | ? | ? | -19% | 79µM*
COc1cccc(CNC(=O)COc2ccc(NC(=O)C3CC3)cn2)c1 | . | . | 36% | . | . | .
CCC1c2nccn2CCCN1C(=O)CN1CCCC1=O (stereo unspecified) | . | . | 34% | . | . | .
C=CCc1ccc(OCCCN2CCCC(C)C2)c(OC)c1 (stereo unspecified) | -25% | 79µM* | ? | 7.1µM* | ? | 3.5µM*
Cc1ccc(C(=O)NCCn2cc(SCC(=O)Nc3nnc(C)s3)c3ccccc32)cc1 | 36% | -6% | ? | 50µM* | -16% | -22%
COCCCN1C(=O)C(=O)/C(=C(/O)c2ccccc2)C1c1ccc2c(c1)OCO2 (stereo unspecified) | 20% | -35% | -29% | 56µM* | 23% | ?
COC(=O)C1=C(C(=O)OC)C(c2ccccc2O)c2sc(=O)[nH]c2S1 (stereo unspecified) | 10% | ? | 45µM* | 10µM* | 8.9µM* | -15%
CC(C)C[C@@H](CN)NC(=O)c1nc[nH]c1C(=O)N[C@@H](Cc1c[nH]c2ccccc12)C(=O)CNC[C@H](C)NC(=O)c1nc[nH]c1C(=O)N[C@@H](CC(=O)O)C(=O)O | 21% | . | 16% | . | . | 56µM*
NC(=O)c1cccc2ccccc12 | 27% | 4% | 0% | . | 20% | -6%
C=CCNC(=O)CCNC(=O)N1CCN(C(=O)c2cc3ccccc3[nH]2)CC1 | . | . | 13% | . | . | .
Cc1cc(NC(=O)CCN2CCN(C)CC2)ccc1Br | 33% | -1% | 0% | 13%[0.501 µM] | 3% | 89µM*
O=C(c1ccccc1Cl)N1C[C@@H](CO)[C@H](c2nc(C3CC3)no2)C1 | . | . | 61% | . | . | .
CCOC(=O)c1ccc(N2C(=O)CC(SCC(=O)Nc3ccc(S(N)(=O)=O)cc3)C2=O)cc1 (stereo unspecified) | 33% | -4% | 5% | 32µM* | -18% | -16%
CCCNC(=O)c1ccc2c(c1)CC(=O)N2Cc1cccc(F)c1 | . | . | 35% | . | . | .
COc1ccc(Cl)cc1N/C(N)=N/c1nc(CSc2ccc(C)cc2)cc(=O)[nH]1 | 9% | 20% | 13% | -41%[59 µM] | -5% | -25%
FC(F)(F)c1ccc(/C=N/Nc2ccc(Cl)cc2)cc1 | . | . | 7.1µM* | . | . | .
N#Cc1ccsc1NC(=O)CSc1nnc(-c2ccccc2Cl)n1C1CCCC1 | . | . | -16% | . | . | .
